Assay [1] in a line: ATG_CRE_CIS: Attagene CIS-FACTORIAL HepG2 Assay for human cAMP Responsive Element (CRE) binding protein 3 (AID 2282926). The settings on record: HepG2 CRE cis-reporter, Attagene multiplexed mRNA; actives raise or lower the signal. The procedure, abridged: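 Capillary electrophoresis of 6-FAM-labelled, HpaI-digested PCR products quantified reporter transcripts. These came from HepG2 transiently transfected with cis-element reporters and exposed to test chemicals for 24 hours, with DMSO defining baseline activity.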

Assay [2] deals with CCAAT/enhancer-binding protein beta (Homo sapiens) (UniProt P17676). The experiment in a line: ATG_C_EBP_CIS: Attagene CIS-FACTORIAL HepG2 Assay for human CCAAT/Enhancer Binding Protein (C/EBP) beta (AID 2282927). The settings on record: HepG2 Attagene cis-factorial transcription factor reporter; actives raise or lower the signal. The procedure, abridged:
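HepG2 transiently transfected with multiplexed reporter units under cis-regulatory promoters reporting endogenous C/EBPb activity. After 24 h exposure, reporter mRNA assayed by RT-PCR, fluorescent labelling, HpaI digestion and capillary electrophoresis; bidirectional fitting versus DMSO.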

Assay [3] in a line: ATG_CMV_CIS: Attagene CIS-FACTORIAL HepG2 Assay for human CMV (Internal Marker) (AID 2282928).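 Further: endpoint acts as a background internal control marker rather than a target.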 The settings on record: HepG2 CMV promoter reporter, transcription factor profiling; actives raise or lower the signal. In a few lines:
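24 h chemical treatment, HepG2 with transient multi-reporter transfection; RNA → oligo(dT) RT → PCR → 6-FAM extension → HpaI digest → CE fluorescence. Bidirectional fit, DMSO negative control.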

The nature of assay [4]: ATG_DR4_LXR_CIS: Attagene CIS-FACTORIAL HepG2 Assay for human Liver X Receptor (LXR), DR4 submotif (AID 2282929). The settings on record: HepG2 Attagene DR4 cis-reporter, mRNA transcription; actives raise or lower the signal. The procedure, abridged: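 Transiently transfected HepG2 liver cells; cis-regulated reporters; 24 h dosing. RT-PCR plus CE read-out of reporter mRNA. DMSO baseline, bidirectional curve fitting.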

The target in assay [5] is Aryl hydrocarbon receptor (Homo sapiens) (UniProt P35869). The experiment in a line: ATG_Ahr_CIS: Attagene CIS-FACTORIAL HepG2 Assay for human Aryl Hydrocarbon Receptor (Ahr) (AID 2282930). The settings on record: HepG2 AhR cis-factorial reporter transcription; actives raise or lower the signal. In a few lines:
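HepG2 cells transiently transfected with cis-element-driven multiplexed reporter units; endogenous AhR activity read as reporter mRNA 24 h after dosing, via RT-PCR, 6-FAM labelling, HpaI digestion and capillary electrophoresis. Bidirectional fit relative to DMSO.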

A short description of assay [6]: ATG_BRE_CIS: Attagene CIS-FACTORIAL HepG2 Assay for human Bone Morphogenetic Protein (BMP) Response Element (BRE) (AID 2282933). The settings on record: HepG2 BMP response element reporter, Attagene transcription factor profiling; actives raise or lower the signal. The procedure, abridged:
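Endogenous transcription factor activity at a BMP response element was monitored in transfected HepG2 cells 24 h after dosing. Fluorescent RT-PCR products were resolved by capillary electrophoresis, and activity was fitted in both directions versus DMSO.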

The target of assay [7] is Retinoic acid receptor alpha (Homo sapiens) (UniProt P10276). Nature of the assay: ATG_DR5_RAR_CIS: Attagene CIS-FACTORIAL HepG2 Assay for human Retinoic Acid Receptor Alpha (RARE), DR5 submotif (AID 2282934). The settings on record: HepG2 Attagene cis-factorial RARE DR5 reporter, mRNA; actives raise or lower the signal. The procedure, abridged: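 HepG2 cells transiently transfected with multiplexed reporter units; DR5 cis-element drives reporter through endogenous transcription factors. After 24 h dosing, reporter mRNA quantified by RT-PCR, fluorescent labeling, HpaI digestion and capillary electrophoresis; bidirectional fitting versus DMSO.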
Retinoic acid receptor alpha (Homo sapiens), sequence (P10276 whole entry, looked up): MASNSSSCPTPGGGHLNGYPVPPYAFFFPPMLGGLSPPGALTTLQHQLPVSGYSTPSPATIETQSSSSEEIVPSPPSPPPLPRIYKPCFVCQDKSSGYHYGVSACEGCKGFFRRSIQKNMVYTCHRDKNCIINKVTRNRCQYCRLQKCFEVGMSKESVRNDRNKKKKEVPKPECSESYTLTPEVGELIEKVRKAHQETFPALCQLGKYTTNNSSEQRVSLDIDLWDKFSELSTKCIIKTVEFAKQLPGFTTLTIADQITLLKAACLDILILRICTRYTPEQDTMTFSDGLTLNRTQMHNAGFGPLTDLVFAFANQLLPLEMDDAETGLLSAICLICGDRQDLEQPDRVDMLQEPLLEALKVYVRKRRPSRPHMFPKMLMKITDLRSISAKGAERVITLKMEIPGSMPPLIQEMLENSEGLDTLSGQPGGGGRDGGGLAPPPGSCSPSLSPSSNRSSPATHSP

Assay [8] addresses Transcription factor E2F1 (Homo sapiens) (UniProt Q01094). The experiment in a line: ATG_E2F_CIS: Attagene CIS-FACTORIAL HepG2 Assay for human E2F Transcription Factor 1 (AID 2282935). The settings on record: HepG2 Attagene cis-reporter, E2F reporter RNA transcripts; actives raise or lower the signal. In a few lines:
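Transient MRTU transfection of HepG2; 24 h compound exposure; RNA → oligo(dT) RT → PCR → FAM label → HpaI cut → CE fluorescence. Gain/loss of signal fit against DMSO.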

A short description of assay [9]: ATG_E_Box_CIS: Attagene CIS-FACTORIAL HepG2 Assay for human Enhancer Box (E-box) (AID 2282936). The settings on record: HepG2 E-box cis-reporter transcription, actives raise or lower the signal. The procedure, abridged: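 Transiently transfected HepG2, endogenous TF-driven reporters, 24 h dosing. Readout: RT-PCR plus capillary electrophoresis of fluorescent reporter fragments. Gain or loss of signal fitted bidirectionally against DMSO baseline.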

Assay [10] in a line: ATG_M_61_CIS: Attagene CIS-FACTORIAL HepG2 Assay for M61 Transcription Factor (Internal Marker) (AID 2282937). The settings on record: HepG2 Attagene CIS-FACTORIAL M61 internal marker reporter; actives raise or lower the signal. The procedure, abridged: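 Multiplexed reporter mRNA assay, HepG2 human hepatoma cells, 24 h treatment. Signal: FAM-labelled, HpaI-digested RT-PCR fragments by CE. Fit: bidirectional, baseline DMSO.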

The nature of assay [11]: ATG_EGR_CIS: Attagene CIS-FACTORIAL HepG2 Assay for human Early Growth Response 1 (EGR1) (AID 2282938). The settings on record: HepG2 Attagene CIS-FACTORIAL EGR reporter mRNA; actives raise or lower the signal. In a few lines:
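Multiplexed cis-reporter system in human hepatoma HepG2 cells, transiently transfected. Cells are dosed for 24 h; reporter transcripts are amplified, fluorescently tagged and sized by capillary electrophoresis, with DMSO as negative control.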

The nature of assay [12]: ATG_M_19_CIS: Attagene CIS-FACTORIAL HepG2 Assay for M19 Transcription Factor (Internal Marker) (AID 2282939). The settings on record: HepG2 Attagene CIS-FACTORIAL M19 internal marker reporter; actives raise or lower the signal. The procedure, abridged:
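Background-control endpoint from a multiplexed HepG2 reporter panel. Cells carrying cis-regulated reporter constructs are treated 24 h, then reporter transcripts are amplified, fluorescently labelled and sized by capillary electrophoresis. DMSO defines baseline.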

Assay [13] is described as follows: ATG_Ets_CIS: Attagene CIS-FACTORIAL HepG2 Assay for human Erythroblast Transformation Specific (ETS) (AID 2282941). The settings on record: HepG2 ETS cis-reporter transcription, actives raise or lower the signal. In a few lines: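 Cis-regulated reporter mRNA induction in HepG2 (transient transfection), 24 h exposure, RT-PCR plus capillary electrophoresis detection; DMSO serves as negative control and baseline.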

The target in assay [14] is Hepatocyte nuclear factor 3-beta (Homo sapiens) (UniProt Q9Y261). The experiment in a line: ATG_FoxA2_CIS: Attagene CIS-FACTORIAL HepG2 Assay for human Forkhead box A2 (FOXA2) (AID 2282942). The settings on record: HepG2 cis-reporter transcription factor activity, 24 h; actives raise or lower the signal. In a few lines: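 Multiplexed cis-element reporter assay in transiently transfected HepG2. Twenty-four hours post-dosing, RNA was reverse-transcribed, amplified, FAM-labelled, HpaI-digested and separated by CE. Activity gain or loss relative to DMSO.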
Hepatocyte nuclear factor 3-beta (Homo sapiens), sequence (Q9Y261 whole entry, looked up): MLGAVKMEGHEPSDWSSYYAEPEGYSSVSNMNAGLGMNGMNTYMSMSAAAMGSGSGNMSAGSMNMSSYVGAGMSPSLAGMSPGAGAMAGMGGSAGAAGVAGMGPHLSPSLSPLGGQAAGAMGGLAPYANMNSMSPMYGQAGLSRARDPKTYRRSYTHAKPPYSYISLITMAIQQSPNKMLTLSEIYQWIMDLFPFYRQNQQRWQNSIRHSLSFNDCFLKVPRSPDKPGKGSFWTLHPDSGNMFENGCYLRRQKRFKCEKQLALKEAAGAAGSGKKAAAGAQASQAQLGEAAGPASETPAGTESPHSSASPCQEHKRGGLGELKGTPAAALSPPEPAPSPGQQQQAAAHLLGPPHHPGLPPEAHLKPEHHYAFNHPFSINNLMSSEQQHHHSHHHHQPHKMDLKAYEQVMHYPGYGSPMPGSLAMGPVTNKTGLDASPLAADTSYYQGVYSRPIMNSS

Assay [15] is described as follows: ATG_FoxO_CIS: Attagene CIS-FACTORIAL HepG2 Assay for human Forkhead box O (FoxO) (AID 2282943). The settings on record: HepG2 Attagene cis-reporter, FoxO element, mRNA; actives raise or lower the signal. In a few lines:
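HepG2 cells transiently transfected with cis-element-driven reporter units report endogenous FoxO activity. After 24 h chemical exposure, reporter mRNA quantified by RT-PCR, fluorescent labeling, HpaI digestion and capillary electrophoresis; bidirectional fit versus DMSO.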

Assay [16] is described as follows: ATG_GATA_CIS: Attagene CIS-FACTORIAL HepG2 Assay for human GATA Binding Protein (AID 2282944). The settings on record: HepG2 GATA cis-element reporter, Attagene multiplex mRNA; actives raise or lower the signal. The procedure, abridged: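 Endogenous transcription factor activity was captured through cis-promoter-driven reporters in transfected HepG2 cells. After 24 h exposure, reporter transcripts were quantified by RT-PCR with fluorescent capillary electrophoresis, and responses fitted both directions against DMSO.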

A short description of assay [17]: ATG_GLI_CIS: Attagene CIS-FACTORIAL HepG2 Assay for human Zinc Finger Protein GLI1 (AID 2282945). The settings on record: HepG2, Attagene cis-factorial reporter mRNA, GLI element; actives raise or lower the signal. In a few lines: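 Transiently transfected HepG2 cells report endogenous transcription factor activity via cis-element-driven reporter units. After 24 h compound exposure, reporter mRNA was measured by RT-PCR with capillary electrophoresis; bidirectional fitting against DMSO baseline.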

The nature of assay [18]: ATG_AP_2_CIS: Attagene CIS-FACTORIAL HepG2 Assay for human Activator Protein 2 (AP-2) (AID 2282932). The settings on record: HepG2 AP-2 cis-reporter, Attagene transcription factor profiling; actives raise or lower the signal. The procedure, abridged: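 Read-out: fluorescent reporter mRNA via RT-PCR and capillary electrophoresis, 24 h post-dose in transiently transfected HepG2. Endogenous factors drive cis-promoter reporters; gain or loss of signal fitted bidirectionally against DMSO.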

The nature of assay [19]: ATG_ERE_CIS: Attagene CIS-FACTORIAL HepG2 Assay for Estrogen Response Element (ERE) (AID 2282940). The settings on record: HepG2 ERE cis-reporter, Attagene RNA transcript; actives raise or lower the signal. In a few lines:
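Cells used were human hepatoma HepG2, transfected with multiple reporter transcription units under cis-regulatory promoters. Reporter mRNA, read 24 h post-dosing via fluorescent RT-PCR products on capillary electrophoresis, was fitted bidirectionally relative to DMSO.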

Active and inactive are the calls of the source. How the source made its calls: active means hit-call score of the fitted dose curve at least 0.9, where 1 is the maximum; inactive means score below 0.9.

CCAAT/enhancer-binding protein beta (Homo sapiens), sequence (P17676 whole entry, looked up): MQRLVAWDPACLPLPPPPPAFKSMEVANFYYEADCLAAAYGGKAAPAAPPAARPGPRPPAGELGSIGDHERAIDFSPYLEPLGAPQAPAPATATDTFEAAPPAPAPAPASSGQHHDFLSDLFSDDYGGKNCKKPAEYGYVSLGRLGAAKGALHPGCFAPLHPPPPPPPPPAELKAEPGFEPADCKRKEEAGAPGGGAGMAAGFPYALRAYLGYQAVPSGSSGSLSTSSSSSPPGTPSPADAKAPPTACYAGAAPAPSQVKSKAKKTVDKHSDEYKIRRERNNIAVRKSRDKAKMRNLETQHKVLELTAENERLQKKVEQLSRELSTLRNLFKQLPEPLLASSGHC
Transcription factor E2F1 (Homo sapiens), sequence (Q01094 whole entry, looked up): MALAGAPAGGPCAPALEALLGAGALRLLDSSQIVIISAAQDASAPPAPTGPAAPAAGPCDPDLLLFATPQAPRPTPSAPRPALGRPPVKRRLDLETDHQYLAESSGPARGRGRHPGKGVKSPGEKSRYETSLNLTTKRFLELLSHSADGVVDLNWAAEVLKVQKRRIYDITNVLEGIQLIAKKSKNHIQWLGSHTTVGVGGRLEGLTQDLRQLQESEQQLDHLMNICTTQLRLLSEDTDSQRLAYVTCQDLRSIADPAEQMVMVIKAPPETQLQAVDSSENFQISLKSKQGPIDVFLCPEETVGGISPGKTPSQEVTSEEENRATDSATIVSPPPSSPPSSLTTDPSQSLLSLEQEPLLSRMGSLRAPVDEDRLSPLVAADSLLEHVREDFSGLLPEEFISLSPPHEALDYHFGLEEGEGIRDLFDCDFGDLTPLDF
Aryl hydrocarbon receptor (Homo sapiens), sequence (P35869 whole entry, looked up): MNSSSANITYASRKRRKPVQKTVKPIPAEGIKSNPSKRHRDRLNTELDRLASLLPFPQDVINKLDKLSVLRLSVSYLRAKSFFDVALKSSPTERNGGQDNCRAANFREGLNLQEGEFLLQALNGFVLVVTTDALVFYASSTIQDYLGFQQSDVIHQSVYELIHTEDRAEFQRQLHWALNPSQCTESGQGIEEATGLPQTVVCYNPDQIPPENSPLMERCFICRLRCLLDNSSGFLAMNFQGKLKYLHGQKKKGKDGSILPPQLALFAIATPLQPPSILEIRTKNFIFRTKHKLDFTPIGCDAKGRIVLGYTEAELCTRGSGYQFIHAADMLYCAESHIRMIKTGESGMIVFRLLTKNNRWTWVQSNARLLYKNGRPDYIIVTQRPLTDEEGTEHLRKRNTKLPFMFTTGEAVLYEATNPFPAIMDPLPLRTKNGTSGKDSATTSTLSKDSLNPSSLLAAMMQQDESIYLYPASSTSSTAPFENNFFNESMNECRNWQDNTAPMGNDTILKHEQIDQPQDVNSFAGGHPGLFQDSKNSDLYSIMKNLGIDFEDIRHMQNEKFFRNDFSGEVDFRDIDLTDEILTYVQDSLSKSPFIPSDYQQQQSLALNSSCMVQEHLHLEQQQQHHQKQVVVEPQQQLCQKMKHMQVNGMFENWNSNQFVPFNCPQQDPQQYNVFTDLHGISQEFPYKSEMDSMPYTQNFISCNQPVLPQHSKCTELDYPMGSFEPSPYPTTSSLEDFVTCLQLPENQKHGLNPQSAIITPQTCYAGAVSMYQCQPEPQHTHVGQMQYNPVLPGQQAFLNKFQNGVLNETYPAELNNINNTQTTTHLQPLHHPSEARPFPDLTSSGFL

Turning to `CC(C)N(Cc1ccccc1)C(=O)C(C)(C)C`, the result in assay [1], in [2], in [3], in assay [4], in [5] and in assay [6] was inactive. The molecule was classed as inactive in assay [7], in assay [8], in assay [9], in assay [10], in assay [11] and in assay [12]. For the same molecule, the molecule was classed as inactive in assay [13], in assay [14], in [15], in assay [16] and in assay [17].

For `O=[N+]([O-])c1ccc(Oc2ccc(Cl)cc2Cl)cc1`, the molecule was classed as inactive in assay [1], in assay [2], in [8], in assay [10], in assay [12] and in assay [13]. In addition, the molecule was classed as inactive in assay [14], in assay [15], in assay [16] and in [17]. For the same molecule, the concentration at half-maximal activity (AC50) in assay [3] was 100 µM (active); in assay [4] it was 48.1 µM (active); in [5], 68.6 µM (active); in assay [6], 56.4 µM (active); in [9], 71.5 µM (active); in assay [11], 28.3 µM (active).

For `COC(=O)c1ccccc1N`, the molecule was called inactive in assay [1], in [2], in [3], in assay [4], in assay [18] and in assay [6]. Besides, the result in assay [8], in assay [9], in assay [10], in assay [11], in assay [12] and in assay [13] was inactive. In addition, the molecule was called inactive in assay [14], in assay [15], in [16] and in [17]. Besides, in [5], the AC50 is 43.8 µM (active).

With `CC(C)COC(=O)c1ccccc1C(=O)OCC(C)C`, the AC50 was 59.3 µM (active) in [1]; 67.5 µM (active) in [3]; 73 µM (active) in [4]; 110 µM (active) in assay [6]; 100 µM (active) in assay [9]; 73.4 µM (active) in assay [11]. In addition, the AC50 in assay [19] was 39.6 µM (active). Also, the outcome in assay [2], in assay [5], in assay [7], in assay [8], in assay [10] and in assay [12] was inactive. In addition, the molecule was called inactive in [13], in assay [14], in assay [15], in assay [16] and in assay [17].

The term AC50 denotes the concentration giving half of the maximal activity seen.

These data come from PubChem BioAssay (EPA / NIEHS).
